Test results taken from PubChem BioAssay (NCATS).
Inconclusive results are not listed. Activity calls are given as the source filed them. Calls come from the whole dose curve; as a rule, active = well fitted inhibition curve with a large enough effect; inconclusive = small, poorly fitted or top-dose-only effect; inactive = flat fitted curve, though single readings scatter.

Key:
Experiment in all cases: qHTS profiling for inhibitors of Plasmodium falciparum proliferation (AID 504749); note: nearly all actives have a fitted effect of over 60% in size
Conditions in all cases: P. falciparum in erythrocytes, SYBR Green DNA, 72 h; series mostly up to 28.7 µM
CP266 = tested on: CP266
In short: (§1)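 Quantitative HTS: compounds pinned into medium, infected erythrocytes added (0.3% parasitemia, 2.5% hematocrit), 72 h culture at 37 C under 5% CO2. Saponin/Triton lysis with SYBR Green I, overnight RT, then fluorescence read.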

CP268 = tested on: CP268
In short: as §1

CP269 = tested on: CP269
In short: as §1

CP286 = tested on: CP286
In short: as §1

CP291 = tested on: CP291
In short: as §1

CP297 = tested on: CP297
In short: as §1

CP305 = tested on: CP305
In short: as §1

CP315 = tested on: CP315
In short: as §1

CP325 = tested on: CP325
In short: as §1

CP329 = tested on: CP329
In short: as §1

CP335 = tested on: CP335
In short: as §1

DFO2036 = tested on: DFO2036
In short: as §1

DIV14 = tested on: DIV14
In short: as §1

DIV17 = tested on: DIV17
In short: as §1

DIV30 = tested on: DIV30
In short: as §1

Dd2 = tested on: Dd2
In short: as §1

ECU = tested on: ECU
In short: as §1

FAB9 = tested on: FAB9
In short: as §1

GB4 = tested on: GB4
In short: as §1

HB3 = tested on: HB3
In short: as §1

ICS = tested on: ICS
In short: as §1

JCK = tested on: JCK
In short: as §1

N140 = tested on: N140
In short: as §1

P93_24 = tested on: P93_24
In short: as §1

P94_40 = tested on: P94_40
In short: as §1

PAD = tested on: PAD
In short: as §1

PC15 = tested on: PC15
In short: as §1

PC26 = tested on: PC26
In short: as §1

PC49 = tested on: PC49
In short: as §1

SC27B = tested on: SC27B
In short: as §1

TAB109 = tested on: TAB109
In short: as §1

TAB113 = tested on: TAB113
In short: as §1

TAB165 = tested on: TAB165
In short: as §1

W2 = tested on: W2
In short: as §1

Measured: Potency

CC(C)CN(C[C@@H](OP(=O)(O)O)[C@H](Cc1ccccc1)NC(=O)O[C@@H]1CCOC1)S(=O)(=O)c1ccc(N)cc1
inactive: all assays above
